The record followed here is PubChem BioAssay (EPA / NIEHS).

Structures are written as SMILES. Records with an inconclusive call do not appear. Active and inactive are the calls of the source. How the source made its calls, unless noted: active means hit-call score of the fitted dose curve at least 0.9, where 1 is the maximum; inactive means score below 0.9.

For orientation: AC50 means the concentration giving half of the maximal activity seen.

Chain of Nuclear receptor subfamily 1 group I member 3 (Homo sapiens) (Q14994 whole entry, looked up, the tested form may be a part): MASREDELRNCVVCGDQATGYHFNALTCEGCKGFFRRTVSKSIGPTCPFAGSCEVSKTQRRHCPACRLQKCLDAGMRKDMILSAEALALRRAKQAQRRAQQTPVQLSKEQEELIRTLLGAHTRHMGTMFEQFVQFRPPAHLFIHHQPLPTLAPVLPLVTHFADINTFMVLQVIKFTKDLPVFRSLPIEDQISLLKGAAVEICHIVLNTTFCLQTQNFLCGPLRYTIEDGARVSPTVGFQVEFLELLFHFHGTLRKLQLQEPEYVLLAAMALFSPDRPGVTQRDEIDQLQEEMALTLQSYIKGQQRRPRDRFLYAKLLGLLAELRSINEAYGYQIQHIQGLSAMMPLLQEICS

Test system in one experiment: not listed separately
Nature of the experiment: ATG_TGFb_CIS: Attagene CIS-FACTORIAL HepG2 Assay for human Transforming Growth Factor (TGF) (AID 2282967). As to conditions: HepG2 Attagene CIS TGFb reporter, mRNA transcription; actives raise or lower the signal. In a few lines: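 Transient MRTU transfection of HepG2 (FuGene 6). Dose 24 h. TriZol RNA, oligo(dT) RT, PCR, 6-FAM primer extension, HpaI cut, CE. Bidirectional fit, DMSO = baseline.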
With `COP(=O)(OC)OC(Br)C(Cl)(Cl)Br` (stereo not given), the outcome was inactive.

As for `CCOP(=S)(OCC)SCCSCC`, the result was inactive.

Turning to `CSc1nnc(C(C)(C)C)c(=O)n1N`, the call was inactive.

Regarding `CC(C)N(C(=O)SCC(Cl)=C(Cl)Cl)C(C)C`, the outcome was inactive.

For `O=C(O)c1cc(Oc2ccc(C(F)(F)F)cc2Cl)ccc1[N+](=O)[O-]`, the compound was called inactive.

Turning to `COc1cccc(C(=O)NN(C(=O)c2cc(C)cc(C)c2)C(C)(C)C)c1C`, the call was inactive.

For the compound `CC(C1CC1)C(O)(Cn1cncn1)c1ccc(Cl)cc1` (stereo not given), the compound was classed as inactive.

`CCOP(=S)(OCC)Oc1cc(C)nc(C(C)C)n1`: the outcome was inactive.

`CCOP(=O)(OCC)Oc1cc(C)nc(C(C)C)n1`: the compound was classed as inactive.

On to `CCOP(=O)(NC(C)C)Oc1ccc(SC)c(C)c1` (stereo not given), for which the result was inactive.

In the case of `CN(C)[C@@H]1C(=O)C(C(N)=O)=C(O)[C@@]2(O)C(=O)C3=C(O)c4c(O)cccc4[C@@](C)(O)[C@H]3[C@H](O)[C@@H]12`, the call was inactive.

With `CCC(=NOC/C=C/Cl)C1=C(O)CC(C2CCOCC2)CC1=O` (stereo not given), the outcome was inactive.

Take `Cc1ccn2nc(S(=O)(=O)Nc3c(F)cccc3F)nc2n1`: the compound was called inactive.

On to `CCCOc1nn(C(=O)NS(=O)(=O)c2ccccc2C(=O)OC)c(=O)n1C`, for which the compound was called inactive.

Consider `Cc1nn(-c2cc(NS(C)(=O)=O)c(Cl)cc2Cl)c(=O)n1C(F)F`, for which the call was inactive.

With `CCOP(=O)(SC(C)CC)N1CCSC1=O` (stereo not given), the result was inactive.

Turning to `CCCCSP(=O)(SCCCC)SCCCC`, the call was inactive.

Consider `C[N+]1(C)CCCCC1`, for which the compound was classed as inactive.

On to `Nc1nc(N)nc(NC2CC2)n1`, for which the outcome was inactive.

In the case of `CCc1cccc(CC)c1N(COC)C(=O)CCl`, the result was inactive.

With `CC1=NNC(=O)N(/N=C/c2cccnc2)C1`, the compound was called inactive.

Consider `CCCOCC(=Nc1ccc(Cl)cc1C(F)(F)F)n1ccnc1`, for which the call was inactive.

Consider `CON=C(C(=O)OC)c1ccccc1CON=C(C)c1cccc(C(F)(F)F)c1`, for which the compound was called inactive.

With `C#CC(C)(C)NC(=O)c1cc(Cl)cc(Cl)c1`, the compound was called inactive.

`CNC(=O)ON=C(C)SC`: the compound was called inactive.

In the case of `CNc1cnn(-c2cccc(C(F)(F)F)c2)c(=O)c1Cl`, the outcome was inactive.

Turning to `C[Si](Cn1cncn1)(c1ccc(F)cc1)c1ccc(F)cc1`, the outcome was inactive.

On to `CCNc1nc(Cl)nc(NC(C)(C)C#N)n1`, for which the call was inactive.

Take `CCCCOC(=O)c1ccccc1C(=O)O`: the call was inactive.

As to `CCOP(=S)(OCC)Oc1ccc([N+](=O)[O-])cc1`, the compound was called inactive.

Take `CCOC(=O)CC(SP(=O)(OC)OC)C(=O)OCC` (stereo not given): the call was inactive.

In the case of `CCc1cccc(C)c1N(C(=O)CCl)C(C)COC` (stereo not given), the compound was called inactive.

Regarding `CCOC(=O)COc1cc(-c2nn(C)c(OC(F)F)c2Cl)c(F)cc1Cl`, the result was inactive.

With `FC(F)C(F)(F)OCC(Cn1cncn1)c1ccc(Cl)cc1Cl` (stereo not given), the outcome was inactive.

Consider `CC(C)[C@H](C(=O)O[C@H](C#N)c1cccc(Oc2ccccc2)c1)c1ccc(Cl)cc1`, for which the result was inactive.

Take `CC(=NC#N)N(C)Cc1ccc(Cl)nc1`: the compound was classed as inactive.

A further experiment has as its target Nuclear receptor subfamily 1 group I member 3 (Homo sapiens) (UniProt Q14994). Nature of the experiment: ATG_CAR_TRANS: Attagene TRANS-FACTORIAL HepG2 Assay for human Constitutive Androstane Receptor (CAR) (AID 2282969; active means hit-call score of the fitted dose curve at least 0.9, where 1 is the maximum;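 further: activators raise reporter mRNA above DMSO so AC50 marks induction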). The conditions noted are these: HepG2 Attagene TRANS-FACTORIAL CAR reporter. In a few lines: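 Transiently transfected HepG2, multiplex TRANS reporters (CAR-Gal4 chimera driving GAL4-UAS reporter). 24 h dosing. Readout: reporter transcript by RT-PCR + capillary electrophoresis, fluorescence intensity; positive direction vs DMSO.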
On to `CCOP(=S)(OCC)SCCSCC`, for which the outcome was inactive.

Turning to `CC(C)N(C(=O)SCC(Cl)=C(Cl)Cl)C(C)C`, the outcome was inactive.

Take `CCOP(=S)(OCC)Oc1cc(C)nc(C(C)C)n1`: the compound was called inactive.

Regarding `CCOP(=O)(NC(C)C)Oc1ccc(SC)c(C)c1` (stereo not given), the outcome was inactive.

With `Cc1ccn2nc(S(=O)(=O)Nc3c(F)cccc3F)nc2n1`, the compound was classed as inactive.

For the compound `CCCOc1nn(C(=O)NS(=O)(=O)c2ccccc2C(=O)OC)c(=O)n1C`, the outcome was inactive.

With `CCOP(=O)(SC(C)CC)N1CCSC1=O` (stereo not given), the outcome was inactive.

Take `CCCCSP(=O)(SCCCC)SCCCC`: the call was inactive.

Regarding `CON=C(C(=O)OC)c1ccccc1CON=C(C)c1cccc(C(F)(F)F)c1`, the result was inactive.

For `C#CC(C)(C)NC(=O)c1cc(Cl)cc(Cl)c1`, the result was inactive.

Regarding `CNc1cnn(-c2cccc(C(F)(F)F)c2)c(=O)c1Cl`, the result was inactive.

Turning to `CCNc1nc(Cl)nc(NC(C)(C)C#N)n1`, the result was inactive.

For the compound `CCCCOC(=O)c1ccccc1C(=O)O`, the call was inactive.

As for `CCOP(=S)(OCC)Oc1ccc([N+](=O)[O-])cc1`, the compound was called inactive.

With `CCOC(=O)CC(SP(=O)(OC)OC)C(=O)OCC` (stereo not given), the result was inactive.

For `CCc1cccc(C)c1N(C(=O)CCl)C(C)COC` (stereo not given), the outcome was inactive.

`CC(C)[C@H](C(=O)O[C@H](C#N)c1cccc(Oc2ccccc2)c1)c1ccc(Cl)cc1`: the compound was called inactive.

The target of the next experiment is Steroid hormone receptor ERR1 (Homo sapiens) (UniProt P11474). Nature of the experiment: ATG_ERRa_TRANS: Attagene TRANS-FACTORIAL HepG2 Assay for human Estrogen-Related Receptor alpha (ERRa) (AID 2282971; active means hit-call score of the fitted dose curve at least 0.9, where 1 is the maximum). The conditions noted are these: HepG2 Attagene TRANS reporter, ERRa transactivation. In a few lines: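 Reporter transcripts from ERRa-Gal4 chimera activity measured in transiently transfected human HepG2 cells 24 hours after dosing, using RT-PCR with 6-FAM primer extension, HpaI digestion and capillary electrophoresis; DMSO is baseline.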
Chain of Steroid hormone receptor ERR1 (Homo sapiens) (P11474 whole entry, looked up, the tested form may be a part): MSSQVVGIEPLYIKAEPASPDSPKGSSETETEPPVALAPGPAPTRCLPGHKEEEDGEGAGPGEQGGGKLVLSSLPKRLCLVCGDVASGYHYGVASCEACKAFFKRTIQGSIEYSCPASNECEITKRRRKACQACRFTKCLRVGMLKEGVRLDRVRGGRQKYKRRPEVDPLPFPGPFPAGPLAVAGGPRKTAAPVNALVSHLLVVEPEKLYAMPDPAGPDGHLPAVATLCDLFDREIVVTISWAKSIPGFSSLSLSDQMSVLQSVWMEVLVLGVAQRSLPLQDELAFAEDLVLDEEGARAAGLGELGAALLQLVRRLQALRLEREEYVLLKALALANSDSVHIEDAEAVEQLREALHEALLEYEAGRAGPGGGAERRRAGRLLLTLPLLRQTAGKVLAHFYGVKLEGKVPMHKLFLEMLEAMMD
Turning to `O=C(O)c1cc(Oc2ccc(C(F)(F)F)cc2Cl)ccc1[N+](=O)[O-]`, the outcome was inactive.

As to `COc1cccc(C(=O)NN(C(=O)c2cc(C)cc(C)c2)C(C)(C)C)c1C`, the outcome was inactive.

For the compound `CCC(=NOC/C=C/Cl)C1=C(O)CC(C2CCOCC2)CC1=O` (stereo not given), the compound was called inactive.

For `Cc1nn(-c2cc(NS(C)(=O)=O)c(Cl)cc2Cl)c(=O)n1C(F)F`, the result was inactive.

Turning to `Nc1nc(N)nc(NC2CC2)n1`, the compound was classed as inactive.

For the compound `CCOC(=O)COc1cc(-c2nn(C)c(OC(F)F)c2Cl)c(F)cc1Cl`, the call was inactive.

In another experiment the target is X-box-binding protein 1 (Homo sapiens) (UniProt P17861). Nature of the experiment: ATG_Xbp1_CIS: Attagene CIS-FACTORIAL HepG2 Assay for human X-box Binding Protein 1 (XBP1) (AID 2282972). As to conditions: HepG2 XBP1 cis-element reporter, Attagene multiplex; actives raise or lower the signal. In short, it runs like this: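 Multiplexed cis-reporter readout in transfected HepG2 liver cells. Exposure lasted 24 hours. Activity in either direction was fitted against DMSO as negative control and baseline.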
Chain of X-box-binding protein 1 (Homo sapiens) (P17861 whole entry, looked up): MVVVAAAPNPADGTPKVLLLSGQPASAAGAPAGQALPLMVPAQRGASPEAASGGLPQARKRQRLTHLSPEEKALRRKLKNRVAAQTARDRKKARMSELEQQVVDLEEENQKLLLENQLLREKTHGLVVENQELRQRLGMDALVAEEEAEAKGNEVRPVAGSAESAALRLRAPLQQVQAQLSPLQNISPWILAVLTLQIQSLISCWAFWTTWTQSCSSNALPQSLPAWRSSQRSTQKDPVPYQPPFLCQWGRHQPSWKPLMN
In the case of `COP(=O)(OC)OC(Br)C(Cl)(Cl)Br` (stereo not given), the result was inactive.

Consider `CCOP(=S)(OCC)SCCSCC`, for which the compound was classed as inactive.

Consider `CSc1nnc(C(C)(C)C)c(=O)n1N`, for which the compound was called inactive.

Turning to `CC(C)N(C(=O)SCC(Cl)=C(Cl)Cl)C(C)C`, the call was inactive.

On to `O=C(O)c1cc(Oc2ccc(C(F)(F)F)cc2Cl)ccc1[N+](=O)[O-]`, for which the call was inactive.

Turning to `COc1cccc(C(=O)NN(C(=O)c2cc(C)cc(C)c2)C(C)(C)C)c1C`, the compound was called inactive.

Consider `CC(C1CC1)C(O)(Cn1cncn1)c1ccc(Cl)cc1` (stereo not given), for which the compound was classed as inactive.

With `CCOP(=S)(OCC)Oc1cc(C)nc(C(C)C)n1`, the outcome was inactive.

`CCOP(=O)(OCC)Oc1cc(C)nc(C(C)C)n1`: the result was inactive.

Turning to `CCOP(=O)(NC(C)C)Oc1ccc(SC)c(C)c1` (stereo not given), the outcome was inactive.

Consider `CN(C)[C@@H]1C(=O)C(C(N)=O)=C(O)[C@@]2(O)C(=O)C3=C(O)c4c(O)cccc4[C@@](C)(O)[C@H]3[C@H](O)[C@@H]12`, for which the compound was called inactive.

As to `CCC(=NOC/C=C/Cl)C1=C(O)CC(C2CCOCC2)CC1=O` (stereo not given), the result was inactive.

Consider `Cc1ccn2nc(S(=O)(=O)Nc3c(F)cccc3F)nc2n1`, for which the compound was called inactive.

Consider `CCCOc1nn(C(=O)NS(=O)(=O)c2ccccc2C(=O)OC)c(=O)n1C`, for which the outcome was inactive.

As to `Cc1nn(-c2cc(NS(C)(=O)=O)c(Cl)cc2Cl)c(=O)n1C(F)F`, the compound was classed as inactive.

`CCOP(=O)(SC(C)CC)N1CCSC1=O` (stereo not given): the result was inactive.

On to `CCCCSP(=O)(SCCCC)SCCCC`, for which the result was inactive.

For the compound `C[N+]1(C)CCCCC1`, the compound was classed as inactive.

Regarding `Nc1nc(N)nc(NC2CC2)n1`, the compound was called inactive.

On to `CCc1cccc(CC)c1N(COC)C(=O)CCl`, for which the result was inactive.

Consider `CC1=NNC(=O)N(/N=C/c2cccnc2)C1`, for which the outcome was inactive.

On to `CCCOCC(=Nc1ccc(Cl)cc1C(F)(F)F)n1ccnc1`, for which the compound was classed as inactive.

As for `CON=C(C(=O)OC)c1ccccc1CON=C(C)c1cccc(C(F)(F)F)c1`, the call was inactive.

For the compound `C#CC(C)(C)NC(=O)c1cc(Cl)cc(Cl)c1`, the call was inactive.

For the compound `CNC(=O)ON=C(C)SC`, the compound was called inactive.

Turning to `CNc1cnn(-c2cccc(C(F)(F)F)c2)c(=O)c1Cl`, the result was inactive.

On to `C[Si](Cn1cncn1)(c1ccc(F)cc1)c1ccc(F)cc1`, for which the result was inactive.

Turning to `CCNc1nc(Cl)nc(NC(C)(C)C#N)n1`, the outcome was inactive.

Turning to `CCCCOC(=O)c1ccccc1C(=O)O`, the call was inactive.

Turning to `CCOP(=S)(OCC)Oc1ccc([N+](=O)[O-])cc1`, the outcome was inactive.

Consider `CCOC(=O)CC(SP(=O)(OC)OC)C(=O)OCC` (stereo not given), for which the outcome was inactive.

With `CCc1cccc(C)c1N(C(=O)CCl)C(C)COC` (stereo not given), the result was inactive.

On to `CCOC(=O)COc1cc(-c2nn(C)c(OC(F)F)c2Cl)c(F)cc1Cl`, for which the outcome was inactive.

Consider `FC(F)C(F)(F)OCC(Cn1cncn1)c1ccc(Cl)cc1Cl` (stereo not given), for which the AC50 was 75.8 µM (active).

`CC(C)[C@H](C(=O)O[C@H](C#N)c1cccc(Oc2ccccc2)c1)c1ccc(Cl)cc1`: the result was inactive.

As for `CC(=NC#N)N(C)Cc1ccc(Cl)nc1`, the outcome was inactive.
